Some test systems named below: SK-MEL-2 melanoma; EKVX NSCLC; SN12C renal; UO-31 renal; TK-10 renal; ACHN renal; CAKI-1 renal; A498 renal; CCRF-CEM leukemia; MOLT-4 leukemia.
What all share (test): NCI-60 one-dose screen, 48 h (100 = growth as untreated, 0 = no growth, -100 = all killed)
Settings in all cases: 10 µM unless noted

Among the data in PubChem BioAssay (NCI) are growth values, retold here.

The panel holds about 83,000 compounds, 20% with a hit somewhere; the sample as a whole holds those more often.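 Compound tested at a single concentration for 48 hours in 96-well plates; a percent growth value below 10 was scored as active.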 A number with no mark means an inactive call. The source made the active and inactive calls.

Regarding `Cc1ccccc1Nc1n[nH]c(Cc2ccccc2)n1`, the growth is 83.8% in the experiment with SK-MEL-2 melanoma; 103% in the experiment with EKVX NSCLC; 104% in the experiment with SN12C renal; 86% in the experiment with UO-31 renal; 90% in the experiment on TK-10 renal; 106% with ACHN renal. In addition, the growth is 101% in the experiment on CAKI-1 renal, 102% with A498 renal, 97.8% with CCRF-CEM leukemia and 70.2% in the experiment with MOLT-4 leukemia.
Regarding `CCOC(=O)C(Cc1ccccc1)n1c(O)c(/C=N/c2ncc(Cc3ccc(Cl)cc3Cl)s2)sc1=S` (stereo not given), the growth was -18.4% (active) in the experiment with SK-MEL-2 melanoma; 10.8% in the experiment with EKVX NSCLC; 6.54% (active) with SN12C renal; 3.67% (active) in the experiment on UO-31 renal; 2.28% (active) in the experiment with TK-10 renal; 3.38% (active) with ACHN renal. Further, the growth with CAKI-1 renal is 12.7%; in the experiment with A498 renal, -27.3% (active); with CCRF-CEM leukemia, 2.77% (active); with MOLT-4 leukemia, -7.05% (active).
As for `COc1cc(CN(c2ccc(C)cc2)C2OC(=O)c3ccccc32)cc(OC)c1OC` (stereo not given), the growth in the experiment on SK-MEL-2 melanoma was 55%; with EKVX NSCLC, 71.8%; with SN12C renal, 50.1%; in the experiment with UO-31 renal it was 59.7%; with TK-10 renal it was 93.3%; in the experiment with ACHN renal it was 56.3%. Further, the growth was 49.3% in the experiment on CAKI-1 renal, 51.7% in the experiment with A498 renal, 11.5% in the experiment on CCRF-CEM leukemia and 17.9% in the experiment on MOLT-4 leukemia.
On to `COc1ccc2nc3cc(Cl)ccc3c(NC(=O)CSc3ccc(Cl)cc3)c2c1`, for which the growth is -88.5% (active) with SK-MEL-2 melanoma; -62.4% (active) with EKVX NSCLC; -75.3% (active) in the experiment on SN12C renal; -96.1% (active) in the experiment with UO-31 renal; -96.1% (active) in the experiment on TK-10 renal; -94.6% (active) in the experiment with ACHN renal. Moreover, the growth in the experiment on CAKI-1 renal is -90.8% (active); in the experiment on A498 renal, -99% (active); in the experiment on CCRF-CEM leukemia, 1.21% (active); with MOLT-4 leukemia, -52% (active).
Regarding `O=C1Nc2ccc(Cl)cc2/C1=C\c1c(-c2ccc(F)cc2)nc2ccccn12`, the growth is 66.2% in the experiment with SK-MEL-2 melanoma; 33.8% in the experiment with EKVX NSCLC; 6.4% (active) with SN12C renal; 6.63% (active) in the experiment with UO-31 renal; 82.8% with TK-10 renal; 31.4% with ACHN renal. Further, the growth was 40.2% in the experiment on CAKI-1 renal, -18% (active) with A498 renal, 5.38% (active) in the experiment on CCRF-CEM leukemia and -4.17% (active) in the experiment on MOLT-4 leukemia.
As to `O=C(c1ccccc1)C(CCc1ccccn1)CCc1ccccn1`, the growth in the experiment with SK-MEL-2 melanoma was 96.1%; in the experiment with EKVX NSCLC, 107%; with SN12C renal, 95.7%; in the experiment on UO-31 renal, 75.1%; in the experiment with TK-10 renal, 97.3%; in the experiment with ACHN renal it was 106%. Besides, the growth is 106% in the experiment with CAKI-1 renal, 100% in the experiment on A498 renal, 95.3% in the experiment on CCRF-CEM leukemia and 99% in the experiment on MOLT-4 leukemia.
Turning to `Nc1nc(NC2CC2)cc(-c2cccc(Cl)c2Cl)n1`, the growth is 14.3% with SK-MEL-2 melanoma; 71.9% in the experiment with EKVX NSCLC; 59.6% in the experiment on SN12C renal; 71.7% in the experiment on UO-31 renal; 87.3% in the experiment with TK-10 renal; 75.1% in the experiment with ACHN renal. The growth in the experiment with CAKI-1 renal was 58.5%; in the experiment with A498 renal, 47.7%; with CCRF-CEM leukemia, 62.3%; in the experiment with MOLT-4 leukemia it was 28.4%.
Consider `O=C(O)c1cc2cc(OCc3ccccc3)ccc2[nH]1`, for which the growth with SK-MEL-2 melanoma is 39.9%; with EKVX NSCLC it was 87.3%; in the experiment with SN12C renal it was 97.1%; with UO-31 renal, 74.4%; in the experiment on TK-10 renal it was 114%; in the experiment on ACHN renal, 98.7%. In addition, the growth with CAKI-1 renal is 82.3%; in the experiment with A498 renal it was 98%; in the experiment with CCRF-CEM leukemia, 98.4%; with MOLT-4 leukemia, 99.5%.
Take `CCCCCCCCCCCCNC(=O)N[C@H](C(=O)N[C@H]1/C=C/CCNC(=O)/C=C/[C@H](C)NC1=O)C(C)C`: the growth in the experiment on SK-MEL-2 melanoma was 8.32% (active); in the experiment with EKVX NSCLC, 25%; in the experiment with SN12C renal, -42.4% (active); with UO-31 renal, 36.7%; in the experiment on TK-10 renal it was 8.32% (active); in the experiment on ACHN renal it was 16.6%. The growth in the experiment on CAKI-1 renal is 35.8%; in the experiment with A498 renal, -55.3% (active); in the experiment with CCRF-CEM leukemia, -5.12% (active); in the experiment with MOLT-4 leukemia, -29% (active).
Regarding `CC(C)(C)c1nn(-c2ccccc2)c2c1C(=O)CSC(c1ccccc1Cl)N2` (stereo not given), the growth is 45.5% with SK-MEL-2 melanoma; 30.8% in the experiment on EKVX NSCLC; 53.8% in the experiment with SN12C renal; 29.2% with UO-31 renal; 77.5% in the experiment with TK-10 renal; 53.7% in the experiment on ACHN renal. Moreover, the growth is 10% in the experiment with CAKI-1 renal, 56.9% in the experiment on A498 renal, 11.4% with CCRF-CEM leukemia and 20.9% with MOLT-4 leukemia.
For `COc1cc(C2CC(c3ccccc3)=NN2C=O)ccc1Oc1ccnc2cc(Cl)ccc12` (stereo not given), the growth with SK-MEL-2 melanoma is 82.4%; in the experiment with EKVX NSCLC it was 33.5%; in the experiment with SN12C renal, 65.4%; in the experiment on UO-31 renal it was 47.2%; in the experiment on TK-10 renal, 91.1%; in the experiment with ACHN renal it was 68.9%. The growth in the experiment with CAKI-1 renal is 49.6%; in the experiment on A498 renal, 76.4%; in the experiment with CCRF-CEM leukemia, 45.7%; in the experiment with MOLT-4 leukemia, 12.8%.
On to `ClC1(Cl)C2CCCCCCC21` (stereo not given), for which the growth in the experiment on SK-MEL-2 melanoma was 93%; in the experiment with EKVX NSCLC, 107%; in the experiment with SN12C renal it was 108%; with UO-31 renal it was 93.4%; in the experiment on TK-10 renal, 92.1%; in the experiment on ACHN renal, 110%. The growth with CAKI-1 renal is 98.3%; in the experiment on A498 renal it was 79.3%; in the experiment with CCRF-CEM leukemia it was 109%; in the experiment on MOLT-4 leukemia, 109%.
Take `C/C(=N\NC(=O)CSc1nc2ccccc2c(=O)n1CCc1ccc(S(N)(=O)=O)cc1)c1ccc(Br)cc1`: the growth was 80.4% with SK-MEL-2 melanoma; 88.2% in the experiment on EKVX NSCLC; 92.2% with SN12C renal; 78.3% in the experiment on UO-31 renal; 106% in the experiment with TK-10 renal; 93.6% with ACHN renal. In addition, the growth in the experiment with CAKI-1 renal was 79.8%; in the experiment on A498 renal, 97.5%; with CCRF-CEM leukemia it was 76.7%; with MOLT-4 leukemia, 55.3%.
Regarding `O=C1SCN(Cc2ccccc2)CN1Cc1ccccc1`, the growth with SK-MEL-2 melanoma was 101%; with EKVX NSCLC, 101%; with SN12C renal it was 96.3%; in the experiment with UO-31 renal, 57.9%; in the experiment with TK-10 renal, 111%; with ACHN renal it was 107%. Besides, the growth in the experiment on CAKI-1 renal is 95.9%; in the experiment with A498 renal, 78.2%; in the experiment on CCRF-CEM leukemia, 61.3%; in the experiment on MOLT-4 leukemia it was 71.8%.
